From the supplement of paper PMC10849652
Targets with a hit are over-represented here; the source holds about 7,900 in all. About 0.6% of all pairs of compound and target were hits. Values without a mark were called inactive.

Assays:
Experiment in all cases: log2 fold change, soluble protein after heating vs DMSO (PISA); higher = thermal stabilisation; K562 cells, 10 uM, 30 min; active = over 0.2 and 3.5 SD of the protein, either way, in both replicates (recomputed)
[1] = compound: CC[C@@H]1C(=O)N(C)c2cnc(Nc3ccc(C(=O)NC4CCN(C)CC4)cc3OC)nc2N1C1CCCC1
Outline: (§1)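 K562 cells at 2×10^6 cells/mL were treated for 30 min with 10 μM compound, and aliquots were heated for 3 min over 48°C-58°C before pooling. Extraction used PBS with 0.5% NP-40 at 4°C, and soluble protein was the supernatant after 21,000xg for 90 min, measured by TMTpro 16plex LC-MS/MS with channel sums equalised. Thermal stability values, relative to control samples and from duplicates, are log2 fold changes.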

volasertib = compound: CC[C@@H]1C(=O)N(C)c2cnc(Nc3ccc(C(=O)N[C@H]4CC[C@H](N5CCN(CC6CC6)CC5)CC4)cc3OC)nc2N1C(C)C [volasertib]
Outline: as §1

[2] = compound: CC[C@H](C)N1C=C(C2=C(C=C(C=C21)C3=CN=C(C=C3)N4CCNCC4)C(=O)NCC5=C(C=C(NC5=O)C)C)C
Outline: as §1

epoxomicin = compound: CC[C@H](C)[C@@H](C(=O)N[C@@H]([C@@H](C)O)C(=O)N[C@@H](CC(C)C)C(=O)[C@]1(CO1)C)NC(=O)[C@H]([C@@H](C)CC)N(C)C(=O)C [epoxomicin]
Outline: as §1

[3] = compound: CCn1c(C(=O)N(C2CC2)C2CC2)cc2c3c(ncn3C)c(Nc3cc(C)n(C)n3)nc21
Outline: as §1

[4] = compound: CCn1cc(-c2ccnc3[nH]c(-c4cccc(CN(C)C)c4)cc23)c(-c2ccc(NC(=O)N(C)C)cc2)n1
Outline: as §1

[5] = compound: CN(C)CC(=O)Nc1ccc2[nH]c(=O)c3ccccc3c2c1
Outline: as §1

rosiglitazone = compound: CN(CCOC1=CC=C(C=C1)C[C@H]2C(=O)NC(=O)S2)C3=CC=CC=N3 (racemic) [rosiglitazone]
Outline: as §1

[6] = compound: CN1C2=C(C3=C1C(=O)N(N=C3)CC4=CC(=CC=C4)N)SC(=C2)S(=O)C
Outline: as §1

[7] = compound: CN1CCC(CNc2ccc3ncc(-c4cccc(OC(F)(F)F)c4)n3n2)CC1
Outline: as §1

saracatinib = compound: CN1CCN(CCOc2cc(OC3CCOCC3)c3c(Nc4c(Cl)ccc5c4OCO5)ncnc3c2)CC1 [saracatinib]
Outline: as §1

alvocidib = compound: CN1CC[C@H](c2c(O)cc(O)c3c(=O)cc(-c4ccccc4Cl)oc23)[C@H](O)C1 [alvocidib]
Outline: as §1

Tubastatin A = compound: CN1CCc2c(c3ccccc3n2Cc2ccc(C(=O)NO)cc2)C1 [Tubastatin A]
Outline: as §1

[8] = compound: CNC(=O)C1=CC=CC=C1NC2=NC(=NC=C2Cl)NC3=C(C=C(C=C3)N4CCOCC4)OC
Outline: as §1

defactinib = compound: CNC(=O)c1ccc(Nc2ncc(C(F)(F)F)c(NCc3nccnc3N(C)S(C)(=O)=O)n2)cc1 [defactinib]
Outline: as §1

rucaparib = compound: CNCc1ccc(-c2[nH]c3cc(F)cc4c3c2CCNC4=O)cc1 [rucaparib]
Outline: as §1

[9] = compound: CNc1nc(-c2ccc3c(N)n[nH]c3c2)cc(N2C[C@@H](C(=O)NC3CCCCC3)CC[C@H]2C)n1
Outline: as §1

encorafenib = compound: COC(=O)N[C@@H](C)CNc1nccc(-c2cn(C(C)C)nc2-c2cc(Cl)cc(NS(C)(=O)=O)c2F)n1 [encorafenib]
Outline: as §1

[10] = compound: COC(=O)[C@H](CCSC)NC(=O)C1=C(C=C(C=C1)NC[C@H](CS)N)C2=CC=CC=C2
Outline: as §1

sotrastaurin = compound: CN1CCN(c2nc(C3=C(c4c[nH]c5ccccc45)C(=O)NC3=O)c3ccccc3n2)CC1 [sotrastaurin]
Outline: as §1

Chain of UniProt Q8N573 (Q8N573 whole entry, looked up): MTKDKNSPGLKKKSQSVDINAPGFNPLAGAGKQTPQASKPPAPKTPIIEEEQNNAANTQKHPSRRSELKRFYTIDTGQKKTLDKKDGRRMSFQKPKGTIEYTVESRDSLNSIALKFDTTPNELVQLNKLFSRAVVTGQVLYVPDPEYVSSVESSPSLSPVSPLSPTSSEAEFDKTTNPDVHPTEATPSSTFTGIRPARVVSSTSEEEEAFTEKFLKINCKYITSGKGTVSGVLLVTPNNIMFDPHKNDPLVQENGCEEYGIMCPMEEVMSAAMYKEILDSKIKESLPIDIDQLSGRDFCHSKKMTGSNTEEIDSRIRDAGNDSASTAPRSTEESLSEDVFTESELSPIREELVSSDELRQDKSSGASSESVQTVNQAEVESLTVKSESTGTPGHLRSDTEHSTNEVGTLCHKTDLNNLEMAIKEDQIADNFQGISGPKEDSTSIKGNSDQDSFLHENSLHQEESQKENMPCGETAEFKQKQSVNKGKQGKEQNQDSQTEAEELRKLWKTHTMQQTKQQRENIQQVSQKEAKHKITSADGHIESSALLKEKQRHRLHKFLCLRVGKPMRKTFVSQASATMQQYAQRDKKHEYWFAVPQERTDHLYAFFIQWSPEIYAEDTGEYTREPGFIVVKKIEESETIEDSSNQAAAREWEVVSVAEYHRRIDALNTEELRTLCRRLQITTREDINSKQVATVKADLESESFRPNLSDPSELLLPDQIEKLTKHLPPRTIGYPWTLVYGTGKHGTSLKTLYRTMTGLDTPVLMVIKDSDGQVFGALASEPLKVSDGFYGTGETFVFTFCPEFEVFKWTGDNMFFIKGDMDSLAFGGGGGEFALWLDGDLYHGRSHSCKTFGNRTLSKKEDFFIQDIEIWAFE
Chain of UniProt Q9BVC4 (Q9BVC4 whole entry, looked up): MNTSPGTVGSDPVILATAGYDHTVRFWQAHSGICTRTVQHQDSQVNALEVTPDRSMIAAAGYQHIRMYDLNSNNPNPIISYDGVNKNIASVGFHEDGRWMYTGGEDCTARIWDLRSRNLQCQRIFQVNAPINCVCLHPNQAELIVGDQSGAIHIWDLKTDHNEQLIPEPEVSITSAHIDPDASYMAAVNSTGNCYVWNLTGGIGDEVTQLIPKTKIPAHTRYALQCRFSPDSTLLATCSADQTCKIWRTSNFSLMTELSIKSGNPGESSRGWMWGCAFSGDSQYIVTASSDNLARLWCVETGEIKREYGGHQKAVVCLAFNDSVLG
Chain of UniProt P22059 (P22059 whole entry, looked up): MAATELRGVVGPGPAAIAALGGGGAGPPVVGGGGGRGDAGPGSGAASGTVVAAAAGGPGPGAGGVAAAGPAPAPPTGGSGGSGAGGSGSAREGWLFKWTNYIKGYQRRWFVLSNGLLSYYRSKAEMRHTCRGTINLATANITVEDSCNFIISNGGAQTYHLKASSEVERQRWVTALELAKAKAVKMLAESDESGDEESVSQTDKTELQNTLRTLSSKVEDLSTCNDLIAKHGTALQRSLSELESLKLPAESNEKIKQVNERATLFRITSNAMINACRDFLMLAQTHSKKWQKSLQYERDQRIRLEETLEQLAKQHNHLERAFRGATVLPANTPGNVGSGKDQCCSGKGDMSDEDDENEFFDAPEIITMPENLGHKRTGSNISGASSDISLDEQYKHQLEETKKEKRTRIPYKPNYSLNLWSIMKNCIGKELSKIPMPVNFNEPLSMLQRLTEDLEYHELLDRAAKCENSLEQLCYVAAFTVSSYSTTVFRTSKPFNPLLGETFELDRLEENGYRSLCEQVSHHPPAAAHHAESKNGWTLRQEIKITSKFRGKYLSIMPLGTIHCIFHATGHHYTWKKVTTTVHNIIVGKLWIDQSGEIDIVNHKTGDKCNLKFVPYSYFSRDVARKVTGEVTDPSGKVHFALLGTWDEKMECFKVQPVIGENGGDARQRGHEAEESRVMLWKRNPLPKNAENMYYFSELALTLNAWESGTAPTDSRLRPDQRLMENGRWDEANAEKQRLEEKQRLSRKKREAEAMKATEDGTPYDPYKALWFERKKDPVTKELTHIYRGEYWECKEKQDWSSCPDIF
Chain of UniProt Q9UHC9 (Q9UHC9 whole entry, looked up): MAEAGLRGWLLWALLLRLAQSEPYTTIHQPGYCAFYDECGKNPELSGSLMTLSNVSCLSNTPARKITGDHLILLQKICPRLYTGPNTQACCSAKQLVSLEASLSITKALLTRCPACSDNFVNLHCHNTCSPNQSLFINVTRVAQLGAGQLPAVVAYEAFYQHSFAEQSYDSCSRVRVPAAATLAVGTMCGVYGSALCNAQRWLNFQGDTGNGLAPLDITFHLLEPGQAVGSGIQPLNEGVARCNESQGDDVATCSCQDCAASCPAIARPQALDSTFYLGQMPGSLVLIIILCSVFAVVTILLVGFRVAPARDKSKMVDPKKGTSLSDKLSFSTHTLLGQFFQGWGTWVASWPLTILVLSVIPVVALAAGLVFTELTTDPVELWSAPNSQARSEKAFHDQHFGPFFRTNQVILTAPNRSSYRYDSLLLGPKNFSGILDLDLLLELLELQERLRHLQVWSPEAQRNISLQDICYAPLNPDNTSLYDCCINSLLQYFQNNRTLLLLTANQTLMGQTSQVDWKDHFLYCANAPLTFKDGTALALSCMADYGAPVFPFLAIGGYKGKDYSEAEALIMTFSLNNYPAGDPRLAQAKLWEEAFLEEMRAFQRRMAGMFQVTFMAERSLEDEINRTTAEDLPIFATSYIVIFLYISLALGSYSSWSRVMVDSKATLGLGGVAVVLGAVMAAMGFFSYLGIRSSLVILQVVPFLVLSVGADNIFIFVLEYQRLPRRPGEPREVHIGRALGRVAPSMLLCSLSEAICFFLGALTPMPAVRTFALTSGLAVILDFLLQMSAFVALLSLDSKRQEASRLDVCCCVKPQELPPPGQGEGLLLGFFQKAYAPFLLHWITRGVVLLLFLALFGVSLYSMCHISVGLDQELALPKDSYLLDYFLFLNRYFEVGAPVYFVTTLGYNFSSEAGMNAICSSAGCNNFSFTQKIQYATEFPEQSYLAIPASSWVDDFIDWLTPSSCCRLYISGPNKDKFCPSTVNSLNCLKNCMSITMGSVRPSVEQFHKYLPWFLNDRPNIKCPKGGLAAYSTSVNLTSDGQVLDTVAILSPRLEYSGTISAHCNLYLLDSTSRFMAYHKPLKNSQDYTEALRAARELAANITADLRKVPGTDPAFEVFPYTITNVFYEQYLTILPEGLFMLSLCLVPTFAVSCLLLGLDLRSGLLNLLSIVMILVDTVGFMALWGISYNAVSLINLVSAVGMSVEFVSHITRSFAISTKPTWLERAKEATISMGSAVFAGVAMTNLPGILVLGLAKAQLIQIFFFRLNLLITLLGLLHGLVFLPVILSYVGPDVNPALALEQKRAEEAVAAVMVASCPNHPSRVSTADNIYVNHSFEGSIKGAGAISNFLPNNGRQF
Chain of UniProt Q9H000 (Q9H000 whole entry, looked up): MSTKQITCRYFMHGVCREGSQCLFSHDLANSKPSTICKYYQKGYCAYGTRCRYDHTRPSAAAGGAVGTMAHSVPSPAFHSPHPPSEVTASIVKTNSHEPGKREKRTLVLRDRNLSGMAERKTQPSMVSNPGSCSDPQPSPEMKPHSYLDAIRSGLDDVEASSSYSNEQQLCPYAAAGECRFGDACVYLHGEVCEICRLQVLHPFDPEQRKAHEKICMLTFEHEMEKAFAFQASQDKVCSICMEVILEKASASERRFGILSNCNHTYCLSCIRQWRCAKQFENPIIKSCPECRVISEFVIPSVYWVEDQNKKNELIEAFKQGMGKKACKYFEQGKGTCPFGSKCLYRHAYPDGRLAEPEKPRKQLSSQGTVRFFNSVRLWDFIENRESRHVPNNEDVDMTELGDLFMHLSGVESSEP
Chain of UniProt Q8N5F7 (Q8N5F7 whole entry, looked up): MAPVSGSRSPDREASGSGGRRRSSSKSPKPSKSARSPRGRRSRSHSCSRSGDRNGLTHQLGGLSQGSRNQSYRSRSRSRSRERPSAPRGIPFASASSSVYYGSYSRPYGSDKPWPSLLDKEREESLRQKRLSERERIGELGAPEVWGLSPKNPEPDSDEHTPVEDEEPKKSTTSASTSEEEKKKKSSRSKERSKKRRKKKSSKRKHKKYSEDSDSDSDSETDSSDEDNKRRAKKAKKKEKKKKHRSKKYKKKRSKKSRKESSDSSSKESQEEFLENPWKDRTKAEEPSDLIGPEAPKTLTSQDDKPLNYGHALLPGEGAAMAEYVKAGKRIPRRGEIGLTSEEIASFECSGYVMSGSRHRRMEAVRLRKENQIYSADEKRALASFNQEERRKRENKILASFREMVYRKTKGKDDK
Chain of UniProt O60361 (O60361 whole entry, looked up): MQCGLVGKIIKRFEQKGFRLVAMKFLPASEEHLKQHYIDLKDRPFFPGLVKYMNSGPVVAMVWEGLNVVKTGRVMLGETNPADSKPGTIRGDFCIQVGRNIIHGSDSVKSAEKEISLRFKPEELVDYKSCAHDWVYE
Chain of UniProt P53370 (P53370 whole entry, looked up): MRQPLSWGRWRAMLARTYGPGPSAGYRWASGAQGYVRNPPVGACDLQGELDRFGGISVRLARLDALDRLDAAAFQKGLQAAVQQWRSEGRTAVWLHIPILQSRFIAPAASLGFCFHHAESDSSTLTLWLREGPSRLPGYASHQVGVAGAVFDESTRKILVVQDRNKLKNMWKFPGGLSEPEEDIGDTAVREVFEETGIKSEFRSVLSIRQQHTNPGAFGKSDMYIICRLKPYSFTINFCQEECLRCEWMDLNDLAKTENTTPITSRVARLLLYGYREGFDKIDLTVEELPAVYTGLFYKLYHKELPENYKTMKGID
Chain of UniProt P25208 (P25208 whole entry, looked up): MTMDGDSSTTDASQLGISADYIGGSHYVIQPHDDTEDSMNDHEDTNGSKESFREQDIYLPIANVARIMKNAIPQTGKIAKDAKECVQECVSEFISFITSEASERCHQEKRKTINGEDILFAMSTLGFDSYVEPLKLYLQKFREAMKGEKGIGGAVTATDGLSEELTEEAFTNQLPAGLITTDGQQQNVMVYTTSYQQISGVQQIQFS
Chain of UniProt Q9Y605 (Q9Y605 whole entry, looked up): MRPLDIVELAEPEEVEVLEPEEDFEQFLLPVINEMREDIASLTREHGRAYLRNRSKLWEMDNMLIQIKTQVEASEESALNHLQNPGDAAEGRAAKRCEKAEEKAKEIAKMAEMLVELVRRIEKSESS

Target	log2 fold change [1]	log2 fold change (volasertib)	log2 fold change [2]	log2 fold change (epoxomicin)	log2 fold change [3]	log2 fold change [4]	log2 fold change [5]	log2 fold change (rosiglitazone)	log2 fold change [6]	log2 fold change [7]	log2 fold change (saracatinib)	log2 fold change (alvocidib)	log2 fold change (Tubastatin A)	log2 fold change [8]	log2 fold change (defactinib)	log2 fold change (rucaparib)	log2 fold change [9]	log2 fold change (encorafenib)	log2 fold change [10]	log2 fold change (sotrastaurin)
NKAP (UniProt Q8N5F7)	0.026	-0.3	0.082	-0.109	-0.028	0.092	0.052	0.024	-0.025	-0.164	0.067	-0.142	0.093	-0.296	0.092	0.055	0.085	0.149	0.039	–
MTHFD1, A0A384N5Y3	-0.152	-0.011	0.065	0.002	–	-0.113	0.045	0.023	-0.084	-0.081	-0.047	-0.129	0.032	–	-0.173	-0.039	-0.004	-0.003	-0.036	0.025
NUDT6 (UniProt P53370)	0.177	0.041	-0.289	0.031	0.016	–	-0.055	–	-0.132	–	0.063	0.165	0.098	0.014	0.066	-0.38	-0.023	-0.024	-0.087	–
MKRN2 (UniProt Q9H000)	-0.08	-0.633 (active)	0.106	-0.068	-0.064	0.193	0.126	0.063	0.152	0.082	-0.203	-0.002	0.177	-0.08	-0.049	0.258	0.007	0.109	-0.005	-0.024
OSBP (UniProt P22059)	0.056	0.377 (active)	0.032	0.053	-0.101	-0.087	0.013	0.038	-0.064	0.061	-0.051	-0.028	0.037	0.062	-0.066	-0.11	0.062	-0.006	-0.001	-0.147
MSL1 (UniProt Q68DK7)	0.077	0.002	-0.19	0.007	-0.161	-0.26	-0.087	0.028	0.098	-0.161	-0.026	–	–	-0.253	-0.069	-0.042	0.04	-0.088	-0.017	0.052
MRPS21 (UniProt P82921)	0.062	-0.008	0.063	0.064	-0.052	–	0.058	0.165	-0.205	–	-0.193	-0.095	-0.056	0.038	-0.075	-0.016	0.127	0.045	-0.075	0.036
OXR1 isoform 2 (UniProt Q8N573)	-0.092	-0.09	-0.082	0.127	–	0.056	-0.004	–	-0.015	-0.244	-0.138	0.051	-0.038	–	-0.067	-0.008	0.092	-0.022	0.047	–
NDUFB1 (UniProt O75438)	-0.004	-0.08	-0.099	0.396 (active)	-0.026	-0.102	0.006	0.009	–	0.282 (active)	–	-0.042	-0.09	-0.01	-0.021	-0.035	–	0.001	0.034	0.015
NPC1L1 (UniProt Q9UHC9)	-0.029	-0.016	0.2	–	–	–	-0.016	0.045	-0.081	–	-0.026	0.013	0.005	–	-0.093	-0.06	-0.051	-0.038	0.093	0.033
NAGPA (UniProt Q9UK23)	0.213	0.555 (active)	-0.065	0.071	-0.022	0.084	–	-0.061	-0.084	-0.083	-0.009	-0.008	0.068	0.022	–	-0.132	-0.049	0.014	–	-0.017
MRFAP1 (UniProt Q9Y605)	-0.107	-0.386	0	–	0.029	0.022	0.242	0.048	-0.08	-0.032	-0.118	-0.097	0.329	-0.003	-0.051	-0.099	-0.002	0.141	-0.027	0.102
NMU (UniProt P48645)	0.094	0.072	0	0.077	-0.044	0.008	-0.017	-0.021	-0.008	0.271	-0.017	0.044	0.149	-0.055	-0.08	-0.076	-0.09	0.034	-0.042	–
NME2P1 (UniProt O60361)	0.117	0.03	-0.177	0.033	-0.162	0.198	-0.021	0.166	–	-0.074	–	0.004	0.059	-0.145	0.034	-0.814 (active)	–	0.003	-0.017	0.057
MRPS26 (UniProt Q9BYN8)	0.011	-0.094	–	0.033	-0.094	-0.023	0.003	0.053	0.052	-0.092	-0.094	0.025	0.156	0.003	-0.01	0.093	0.122	0.089	0.003	-0.013
NFYB (UniProt P25208)	0.008	0.019	-0.029	–	-0.007	-0.055	-0.011	-0.054	0.031	0.085	0.111	0.162	-0.143	0	-0.001	-0.099	-0.019	-0.051	0.03	-0.084
MLST8 (UniProt Q9BVC4)	-0.22	-0.353 (active)	0.05	-0.02	-0.099	–	0.109	-0.029	-0.016	–	-0.124	-0.034	0.124	-0.116	-0.092	0.099	0.014	0.101	-0.106	-0.003
ORC5 (UniProt O43913)	-0.196	-0.42	0.074	–	-0.071	-0.103	0.105	0.084	-0.029	-0.203	-0.081	-0.195	0.093	-0.097	-0.182	0.094	-0.009	0.033	-0.05	0.149
